From PubChem BioAssay (NCATS)
Active and inactive are the calls of the source. Calls follow the shape of the dose curve; as a rule, active = well fitted curve in the direction sought with a large enough effect; inconclusive = small, poorly fitted or top-dose-only effect, or another doubt; inactive = no such curve, though single readings can be large or run the other way.

biological target: Methanococcus maripaludis chaperonin (MmCpn) (UniProt Q6LX38); assay: High-Throughput Screening for Modulators of Cytosolic Chaperonin Activity: MmCpn Primary Screen (AID 488978); conditions: Purified MmCpn ATPase activity, ADP HTRF detection, 10 min; series mostly up to 76.9 µM; activity change, negative = inhibition: at the top concentration; also: 0% is about no effect
Sequence (Q6LX38 1-543): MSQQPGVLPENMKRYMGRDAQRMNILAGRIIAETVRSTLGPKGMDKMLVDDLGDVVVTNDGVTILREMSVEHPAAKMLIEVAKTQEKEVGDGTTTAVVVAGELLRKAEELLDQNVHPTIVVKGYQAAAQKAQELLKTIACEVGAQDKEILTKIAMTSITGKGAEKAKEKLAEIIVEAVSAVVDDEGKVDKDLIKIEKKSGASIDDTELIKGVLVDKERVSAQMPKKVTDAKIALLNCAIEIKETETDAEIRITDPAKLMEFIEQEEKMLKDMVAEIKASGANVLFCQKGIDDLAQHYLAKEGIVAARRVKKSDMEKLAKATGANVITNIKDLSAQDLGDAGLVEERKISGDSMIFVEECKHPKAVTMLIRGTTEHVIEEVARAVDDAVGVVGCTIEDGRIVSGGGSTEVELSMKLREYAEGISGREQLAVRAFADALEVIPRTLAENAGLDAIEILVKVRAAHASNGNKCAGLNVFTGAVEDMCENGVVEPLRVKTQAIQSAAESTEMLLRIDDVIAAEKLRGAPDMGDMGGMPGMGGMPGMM
Excerpt: Chaperonins are key components of the cellular chaperone machinery. These large complexes consist of two stacked 7-9 membered rings, each containing a central cavity. Substrates are folded within the cavity in an ATP-dependent manner. TRiC is a complex of eight different, essential proteins. As each of the genes encoding the eight subunits is essential for cell viability and no protocol has been developed to overexpress this enzyme to high levels, several groups have turned to the archaeal homolog of TRiC from Methanococcus maripaludis (MmCpn) as a model system for the study of the type II chaperonin family.
MmCpn was kindly provided by the laboratory of Judith Frydman.
1. Dispense 1.5 ul enzyme of either TriC at 100 nM or MmCpn at 50 nM final concentration.
2. Transfer 23 nl of compound to plate, incubate 5 min at RT.
3. 1.5 ul ATP at 30 uM at final concentration dispensed into plate.
4. Incubate for 10 minutes at 37C (MmCPN), 30C (TriC).
5. 3 ul of the Cisbio ADP Transcreener HTRF detection reagent prepared according to protocol dispensed into plate.
6. Incubate for 5 minutes.
7. Read using EnVision plate reader at Excitation = 320nm and Emission = 590nm, 665nm

Row | SMILES | activity change, negative = inhibition
1 | O=C(O)/C(=C/c1c(C(=O)O)[nH]c2cc(Cl)cc(Cl)c12)c1ccccc1 | -2.16% (inactive)
2 | Nc1ccc2c3c(cccc13)C(=O)NC2=O | -6.44% (inactive)
3 | O[Si](CCCN1CCCCC1)(c1ccc(F)cc1)C1CCCCC1 (stereo not given) | 0.51% (inactive)
4 | N#C/C(=C\c1ccc(O)c(O)c1)C(=O)NCCc1ccccc1 | 0.0628% (inactive)
5 | NC/C=C\C(=O)O | 0.156% (inactive)
6 | NC1CCN(O)C1=O (stereo not given) | 0.92% (inactive)
7 | N=S(=O)(O)Cc1noc2ccccc12 | -2.55% (inactive)
8 | O=c1cc(-c2ccccc2F)[nH]c2cc3c(cc12)OCO3 | -1.02% (inactive)
9 | C[C@](Cc1ccc(O)c(O)c1)(NN)C(=O)O | 0.289% (inactive)
10 | CC(N)(Cc1ccc(O)c(O)c1)C(=O)O (stereo not given) | -1.13% (inactive)
11 | O=S(=O)(c1cccc2c(Cl)cccc12)N1CCCNCC1 | 0.398% (inactive)
12 | N[C@@H](CS(=O)O)C(=O)O | -2.41% (inactive)
13 | Cc1ccc2c(c1)C(N1CCN(C)CC1)=Nc1cccnc1N2 | -0.607% (inactive)
14 | COc1ccccc1N1CCN(CCCNc2c(C)c(=O)n(C)c(=O)n2C)CC1 | 1.01% (inactive)
15 | O=C(O)C1=CCCNC1 | 0.0032% (inactive)
16 | COc1ccc(CCn2nnnc2C2(c3ccc(C)cc3)CC2)cc1 | -1.88% (inactive)
17 | NCCCCN=C(N)N | -1.78% (inactive)
18 | O=C(O)c1ccccc1Nc1ccccc1 | -3.17% (inactive)
19 | N=C(N)SCCc1cnc[nH]1 | 1.4% (inactive)
20 | Nc1nc2c(nc(Br)n2C2OC3COP(=O)(O)O[C@@H]3C2O)c(=O)[nH]1 (stereo not given in full) | -1.55% (inactive)

Row | SMILES | activity change, negative = inhibition
21 | COC(=O)C(N)Cc1ccc(Cl)cc1 (stereo not given) | -2.77% (inactive)
22 | C[C@@]1(C2CCCC2)Cc2cc(OCC(=O)O)c(Cl)c(Cl)c2C1=O | 1.34% (inactive)
23 | Cc1cccc(C(=O)NCN2CCN(c3ccccc3C#N)CC2)c1 | 4.16% (inactive)
24 | CC(C)(C)NCC(O)COc1cccc2[nH]c(=O)[nH]c12 (stereo not given) | 0.153% (inactive)
25 | CC[C@H](NC(=O)c1c(C)c(-c2ccccc2)nc2ccccc12)c1ccccc1 | -0.982% (inactive)
26 | Nc1ccc(-c2ccc3ccccc3n2)cc1 | -3.6% (inactive)
27 | NCCCNCCCCNCCCN | 0.155% (inactive)
28 | C[C@]12C=CC(=O)C=C1CC[C@@H]1C2=CC[C@]2(C)[C@@H](C(=O)CN3CCN(c4cc(N5CCCC5)nc(N5CCCC5)n4)CC3)CC[C@@H]12 | -3.85% (inactive)
29 | CC(=O)NCCc1c[nH]c2ccc(O)cc12 | 2.25% (inactive)
30 | CCCCCCN(CCCCCC)C(=O)Cc1c(-c2ccc(F)cc2)[nH]c2ccccc12 | 1.54% (inactive)
31 | N[C@H](C(=O)O)[C@H](Cc1ccccc1)C(=O)O | 1.2% (inactive)
32 | CCCn1c(=O)c(C)cn2nc(N)nc12 | -2.43% (inactive)
33 | Cc1nc2n(c(=O)c1CCN1CCC(c3noc4cc(F)ccc34)CC1)CCCC2O (stereo not given) | 0.918% (inactive)
34 | N[C@@H](CCC(=O)N[C@H](CSN=O)C(=O)NCC(=O)O)C(=O)O | -0.295% (inactive)
35 | O=c1[nH]c(=O)c2nc3ccccc3nc2[nH]1 | -2.55% (inactive)
36 | NCCNS(=O)(=O)c1cccc2c(Cl)cccc12 | 2.35% (inactive)
37 | Cn1c(=O)c2[nH]c(C3CCCC3)nc2n(C)c1=O | -1.63% (inactive)
38 | Nc1ncnc2c1nc(Br)n2C1OC2COP(=O)(O)O[C@@H]2C1O (stereo not given in full) | 2.14% (inactive)
39 | O=C(O)/C=C/c1ccc(O)c(O)c1 | -0.433% (inactive)
40 | Fc1ccc(CN(C2=NCCN2)c2c(Cl)cccc2Cl)cc1 | -0.351% (inactive)
